DT40 TDP1 no CPT – qHTS for Inhibitors of human tyrosyl-DNA phosphodiesterase 1 (TDP1): qHTS in cells in absence of CPT; DT40 Tdp1-/- hTDP1 cells, no CPT, ATP luminescence, 48 h; Potency, µM (series often up to 46.2 µM), for the others: at the highest dose activity change, negative = growth inhibition, hits mostly inhibitors; 420,000 tested, 15% active; AID 686978, 2013; further: potency means the concentration at half of the fitted maximal effect; nearly all actives have a fitted effect of over 55% in size
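DT40 Tdp1-/-;hTDP1 cells, no CPT (DMSO vehicle only), 400 cells/well; compounds pin-transferred; ≥48 hr, 37 °C; CellTiter-Glo 30 min RT dark, luminescence read.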
IL1B secr inh – inhibitors of inflammasome signaling (IL-1 beta secretion). THP-1 LPS/ATP IL-1B secretion, AlphaLISA, 16 h; stronger effect = lower value. activity change, % at 57.5 µM. 360,000 tested, 4.7% active. AID 743279; in the data active means activity change below about -50%; inconclusive means mostly about -30% to -49%
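Secreted IL-1B measured by AlphaLISA bead assay after 16 h compound exposure of THP-1 cells; compounds (final up to 57.5 uM) added 1 h before LPS (250 ng/mL) and ATP (1.25 mM) stimulation; lower signal means less secretion.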
HT1080 IDH1KD tx – kills HT-1080 cells with IDH1 knockdown. HT-1080 IDH1 knockdown viability, ATP luminescence, 48 h. Potency, µM (doses to about 46.1 µM), without a hit: at the highest dose activity, negative = toxicity, most hits filed as cytotoxic. 360,000 tested, 2% active;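 further: potency means the concentration at half of the fitted maximal effect; 0% = DMSO wells and -100% = cell-free medium wells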
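Assay cells: HT-1080 with IDH1 knockdown, 750 per well, RPMI/5% FBS. Exposure: 48 h at 37 °C following 2 h pre-incubation. Read: CellTiter-Glo luminescence; fitted concentration-response, curve class assigned.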
HT1080-NT tox – kills 2HG-producing HT-1080-NT fibrosarcoma cells | AID 686970 | HT-1080-NT fibrosarcoma viability, CellTiter-Glo ATP luminescence, 48 h | Potency, µM (highest dose often 46.1 µM), for the others: top-dose activity, negative = less viability, usual class: cytotoxic | 360,000 tested, 1.6% active;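 further: NT is the 2HG producing partner of a matched IDH1 knockdown line; potency means the concentration at half of the fitted maximal effect; 0% = DMSO-treated cells and -100% = media-only wells without cells; nearly all actives have a fitted effect of over 55% in size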
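Viability of the 2HG-overproducing fibrosarcoma line after 48 hours of compound exposure at 37 degrees C was determined by luminescence with CellTiter-Glo, and concentration-effect curves were then fitted and categorized.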
TDP1 cell CPT – growth inhibition of DT40 Tdp1-/-;hTDP1 cells with camptothecin (screen for TDP1 inhibitors) | AID 686979 | 420,000 tested, 12% active | chicken DT40 Tdp1-/-;hTDP1 cells + 20 nM CPT, ATP luminescence, 48 h | Potency, µM (top dose mostly 46.2 µM), inactives show top-dose activity change, negative = growth inhibition, most hits filed as inhibitors; further: potency means the concentration at half of the fitted maximal effect; nearly all actives have a fitted effect of over 55% in size
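Cell growth measured by CellTiter-Glo luminescence after a minimum 48 h, 37 C compound exposure with 20 nM CPT in Tdp1-knockout DT40 cells stably expressing hTDP1, seeded 400/well; qHTS titration format.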
* marks the source's active call; other numbers are inactive results; ? = inconclusive; / = not tested or not shown; [ ] = another dose, or the depositor's remark. Compounds with a hit are over-represented: about 19% of the library has one in this group of screens. Unless noted, the call rests on the fitted dose curve; in most records, active means well fitted curve in the direction sought with a large enough effect; inconclusive means small, poorly fitted or top-dose-only effect, or another doubt; inactive means no such curve, though single readings can be large; an effect the other way counts as inactive or inconclusive. Unless noted, on the % scale 0 is the no-effect control and ±100 the full control effect.

SMILES | DT40 TDP1 no CPT | IL1B secr inh | HT1080 IDH1KD tx | HT1080-NT tox | TDP1 cell CPT
COc1ccc(-c2ccc(C(=O)NCC3CC3)c3occc23)c(C)c1 | ? | ? | ? | ? | 20.6µM*
COc1cccc2cc(-c3nnc(SCC(=O)Nc4ccc(NC(C)=O)cc4)n3C)oc12 | -3.2% | 7.5 | -19.1% | -23.9% | -26.9%
Fc1ccc(Nc2nc(NCc3cccs3)nc3ccsc23)cc1 | 20.6µM* | -27.5 | 0.0% | ? | ?
CCc1c(-c2ccccc2)nc2ccccc2c1C(=O)NCCc1ccccc1 | 23.1µM* | / | / | / | ?
COc1cc(/C=N/N=C(\N)c2nonc2N)cc(OC)c1O | ? | -7.7 | 11.7% | -18.2% | -9.6%
Cc1cc(NCCCO)n2c(nc3ccccc32)c1C#N | -47.9% | -2.1 | -14.0% | -11.6% | 7.4%
Cc1ccnc(NC(=O)c2ccc(S(=O)(=O)NCc3ccco3)cc2)c1 | ? | -1.0 | ? | ? | 20.6µM*
O=C(CN1CCN(S(=O)(=O)c2ccc(Br)s2)CC1)N1CCc2ccccc21 | ? | -8.6 | -0.5% | -1.4% | ?
CCOc1ccccc1C(=O)N[C@H](C(=O)Nc1ccc(OC)c(S(=O)(=O)N2CCOCC2)c1)C(C)C | ? | -10.4 | -1.3% | -12.8% | ?
COc1ccc(S(=O)(=O)N2CCCCC2)cc1NC(=O)c1ccccc1 | -19.1% | 18.2 | 7.3% | 7.3% | 6.6%
Cn1c(=O)c2cc(NC(=S)NC3CC3)ccc2n1Cc1cccc(C(F)(F)F)c1 | ? | 33.9 | 13.2% | 21.7% | -22.7%
CCN1C(=O)CSc2ccc(C(=O)NCc3ccccc3)cc21 | 2.6% | 13.3 | -10.0% | 5.6% | -26.0%
O=[N+]([O-])c1ccccc1-c1cc(-c2ccccc2O)n[nH]1 | ? | -74.1* | ? | -21.6% | ?
COc1cc(CN(C2CC2)S(=O)(=O)c2ccccc2Br)cc(OC)c1 | 13µM* | 3.9 | -0.7% | -2.2% | ?
CCN(CC)S(=O)(=O)c1ccc(N2CCCCC2)c(NC(=O)/C=C/c2cc(OC)c(OC)c(OC)c2)c1 | 11.6µM* | -0.4 | 13.0% | 19.9% | ?
COc1ccc([C@H]2CN(Cc3ccccc3)C(=O)[C@@H]2CC(=O)Nc2ccccc2)cc1 | ? | -1.2 | -7.8% | -1.0% | -1.0%
CCCn1nnnc1NCc1ccc(F)cc1 | 6.5% | 8.5 | 7.8% | 7.6% | 1.0%
COc1cccc(NC(=S)NN2CCN(C)CC2)c1 | -0.3% | 21.4 | -7.5%[9.24 µM] | -1.1% | 29.1µM*
Cc1cccc(N(C(=O)c2snc(C(N)=O)c2N)C(C(=O)NCC2CCCO2)c2ccc(N(C)C)cc2)c1C (centres undefined) | ? | 7.4 | 9.7% | 8.0% | ?
NC(=S)N/N=C/c1ccccc1OCCSc1ccc(Cl)cc1 | 14.6µM* | ? | ? | ? | 13µM*
CN(CCOc1ccccc1)Cc1ccccc1 | -25.8% | -0.7 | 1.3% | 22.3% | ?
O=C(NC1CC2CCC(C1)N2Cc1nnnn1Cc1ccco1)NC12CC3CC(CC(C3)C1)C2 (centres undefined) | 18.4µM* | 31.0 | 1.9% | -7.4% | 20.6µM*
O=C(COc1ccc(Cl)cc1)NCc1nnc(SCC(=O)Nc2ccc(F)cc2F)o1 | 6.2% | -7.7 | -3.4% | -0.2% | 13µM*
CC1CCN(C(=O)C(C)Sc2nc(-c3ccccc3)cc(C(F)(F)F)n2)CC1 (centres undefined) | 29.1µM* | -29.1 | ? | ? | 25.9µM*
C/C(=N\NC(=O)c1c(C)nc2ccccn12)c1ccco1 | 3.7% | 0.0 | 20.5% | -15.2% | 11.0%
SMILES | DT40 TDP1 no CPT | IL1B secr inh | HT1080 IDH1KD tx | HT1080-NT tox | TDP1 cell CPT
Cc1cccc(C)c1NC(=O)c1sc(Cl)nc1C | -14.6% | -1.3 | 5.3% | 5.9% | -18.9%
COc1ccc(OC)c(NC(=O)CSc2n[nH]c(-c3ccccc3Cl)n2)c1 | ? | / | / | / | 10.3µM*
CC(C)c1ccc(NC(=O)CSc2nc(=O)n(Cc3ccccn3)c3c2CCC3)cc1 | 18.4µM* | / | / | / | 23.1µM*
COc1cccc(/C=N/NC(=O)CN2CC(c3ccccc3)CC2=O)c1O (centres undefined) | 18.4µM* | 92.2 | ? | ? | ?
CCOC(=O)/C(=C\c1cn(C)c2ccccc12)[N+](=O)[O-] | ? | -85.1* | 2.3% | 1.6% | ?
O=C(NCCc1ccc(Cl)cc1)c1ccc2c(c1)N(Cc1ccccc1)CCS2 | ? | / | / | / | 16.4µM*
COc1ccc(NC(=O)Cn2c(=O)n(C(C)C)c(=O)c3oc4ccccc4c32)cc1Cl | 16.4µM* | / | / | / | ?
CCOC(=O)CNC(=O)CN1CCCN(S(=O)(=O)c2ccc(Br)s2)CC1 | ? | -9.9 | -7.2% | -7.6% | -24.1%
COc1cc(C(=O)NNC(=S)NC(=O)c2ccc(Cl)cc2)cc(OC)c1OC | 23.1µM* | 21.4 | ? | -5.7% | ?
O=C1c2ccccc2C(=O)C1c1ccc2ccccc2n1 | 25.9µM* | -2.6 | ? | ? | 6.31µM*
O=C(/C=C/c1ccccc1)NC(=S)N1CCSCC1 | -5.6% | 26.9 | ? | 19.7% | 12.9%
COc1ccccc1/C=C/C(=O)c1ccc(NC(C)=O)cc1 | 14.6µM* | -106.5* | ? | -19.9% | ?
COC(=O)c1ccc(CSc2nnc(CNC(=O)COc3ccc(Cl)cc3)o2)o1 | ? | -10.8 | -0.2% | -13.3% | 16.4µM*
CCN(CC(=O)Nc1c(F)cccc1F)C(=O)c1ccc(Cl)c(S(=O)(=O)N2CCCCC2)c1 | -16.8% | -21.6 | -3.7% | -11.8% | -26.8%
CCN(C(=O)CSc1nc2ccccc2n1CC(=O)Nc1ccc(F)cc1F)c1ccccc1 | 14.6µM* | / | / | / | 23.1µM*
COC1=CC(C)C2CC3OC(=O)CC4C(C)=C(OC)C(=O)C([C@]2(C)C1=O)[C@]34C (some centres undefined) | -3.0% | / | / | / | 18.5%
Cc1ccc(NC(=O)c2c(NC(=O)C(F)(F)F)sc3c2CCCCC3)cc1 | 3.66µM* | / | / | / | 2.59µM*
CC1=C(C(=O)Nc2cccnc2)C(c2ccc(F)cc2)n2nc(SCc3ccccc3F)nc2N1 (centres undefined) | -6.1% | / | / | / | -17.1%
Cc1ccc(S(=O)(=O)NCCC(=O)N2CCC(C(N)=O)CC2)cc1C | 1.5% | 20.0 | 9.1% | 4.5% | -2.7%

Screening results: PubChem BioAssay, National Center for Advancing Translational Sciences (NCATS)
